In PubChem BioAssay (NCI):
Where “and” joins values, the source holds several entries; their conditions need not be identical. Identical values can stand only once. The panel holds about 83,000 compounds, 20% with a hit somewhere; the sample as a whole holds those more often.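 Interpretation: 100, growth as untreated; towards 0, rising growth inhibition; 0, no net growth; 0 to -100, cell death. Compounds scoring below 10 were considered active.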 Where a structure was tested more than once in an assay, its records may differ in their call. Calls of active or inactive are those of the source.

What was measured:
Assay in all cases: NCI-60 one-dose screen, 48 h (100 = growth as untreated, 0 = no growth, -100 = all killed)
Details in all cases: 10 µM unless noted
SK-MEL-2 melanoma = system: SK-MEL-2 melanoma
EKVX NSCLC = system: EKVX NSCLC
SN12C renal = system: SN12C renal
UO-31 renal = system: UO-31 renal
TK-10 renal = system: TK-10 renal
ACHN renal = system: ACHN renal
CAKI-1 renal = system: CAKI-1 renal
A498 renal = system: A498 renal
CCRF-CEM leukemia = system: CCRF-CEM leukemia
SR leukemia = system: SR leukemia
RPMI-8226 leukemia = system: RPMI-8226 leukemia
OVCAR-5 ovarian = system: OVCAR-5 ovarian
OVCAR-4 ovarian = system: OVCAR-4 ovarian
SK-OV-3 ovarian = system: SK-OV-3 ovarian
OVCAR-3 ovarian = system: OVCAR-3 ovarian
HS 578T breast = system: HS 578T breast
NCI/ADR-RES ovarian = system: NCI/ADR-RES ovarian
OVCAR-8 ovarian = system: OVCAR-8 ovarian
MOLT-4 leukemia = system: MOLT-4 leukemia
IGROV1 ovarian = system: IGROV1 ovarian

Measured: growth

Nc1n[nH]c(=S)n1-c1ccc(Cl)cc1
inactive: SK-MEL-2 melanoma 99.9% | EKVX NSCLC 106% | SN12C renal 100% | UO-31 renal 89% | TK-10 renal 92.6% | ACHN renal 103% | CAKI-1 renal 119% | A498 renal 109% | CCRF-CEM leukemia 96.7% | SR leukemia 96.6% | RPMI-8226 leukemia 80.8% | OVCAR-5 ovarian 98.6% | OVCAR-4 ovarian 99.5% | SK-OV-3 ovarian 102% | OVCAR-3 ovarian 100% | HS 578T breast 100% | NCI/ADR-RES ovarian 100%

OC1CCC(Oc2cccc3cnc(Nc4ccc5nc[nH]c5c4)nc23)CC1 (centres undefined)
-7.28% (active) and 15.8% (inactive): HS 578T breast
-32.6% (active) and 43.1% (inactive): A498 renal
6.96% (active) and 46.2% (inactive): TK-10 renal
5.91% (active) and 52.6% (inactive): OVCAR-8 ovarian
5.57% (active) and 53.7% (inactive): OVCAR-3 ovarian
9.41% (active) and 83.2% (inactive): NCI/ADR-RES ovarian
-14.6% (active) and 15.4% (inactive): CCRF-CEM leukemia
8.38% (active) and 57.4% (inactive): SK-OV-3 ovarian
inactive: SN12C renal 10.2% and 38.4% | ACHN renal 12.8% and 41.9% | CAKI-1 renal 13.5% and 62.8% | OVCAR-5 ovarian 24.2% and 41.7% | OVCAR-4 ovarian 15.7% and 73.9%
-33.9% (active) and 52.7% (inactive): EKVX NSCLC
8.29% (active) and 49.1% (inactive): UO-31 renal
active: SR leukemia -15.3% and -4.18%
-33.7% (active) and 84.8% (inactive): SK-MEL-2 melanoma
-16.7% (active) and 55% (inactive): RPMI-8226 leukemia

Nc1nc2ncc(CNc3ccc(C(=O)N[C@@H](CCc4nn[nH]n4)C(=O)O)cc3)nc2c(=O)[nH]1
inactive: SK-MEL-2 melanoma 105% and 104% | EKVX NSCLC 96.1% and 106% | SN12C renal 109% and 98.2% | UO-31 renal 89.7% and 89.8% | TK-10 renal 111% and 109% | ACHN renal 92.2% and 104% | A498 renal 105% and 92.2% | CCRF-CEM leukemia 108% and 94.5% | MOLT-4 leukemia 95.6% | SR leukemia 95.6% | RPMI-8226 leukemia 106% and 95.5% | OVCAR-8 ovarian 106% and 90.2% | OVCAR-4 ovarian 100% and 116% | SK-OV-3 ovarian 103% and 104% | IGROV1 ovarian 99.6% and 106% | OVCAR-3 ovarian 98.6% and 113% | HS 578T breast 110% and 95.3% | NCI/ADR-RES ovarian 103% and 101%

CC(C(=O)O)n1cc(C#N)c(=O)[nH]c1=O (centres undefined)
inactive: SK-MEL-2 melanoma 120% and 102% | EKVX NSCLC 95.6% and 110% | SN12C renal 98.6% and 96.1% | UO-31 renal 81.3% and 82.4% | TK-10 renal 112% and 110% | ACHN renal 100% and 96.5% | A498 renal 107% | CCRF-CEM leukemia 91.6% and 103% | MOLT-4 leukemia 90% and 107% | SR leukemia 93.5% and 99.9% | RPMI-8226 leukemia 106% and 104% | OVCAR-8 ovarian 103% and 113% | OVCAR-5 ovarian 94.8% and 105% | OVCAR-4 ovarian 108% and 110% | SK-OV-3 ovarian 102% and 98.6% | IGROV1 ovarian 101% and 109% | OVCAR-3 ovarian 116% and 101% | HS 578T breast 114% and 113% | NCI/ADR-RES ovarian 106%

O=C(O)C1(C(=O)O)CCC1.[NH2-].[NH2-].[Pt+2]
inactive: SK-MEL-2 melanoma 97.8% and 104% | EKVX NSCLC 97.1% and 106% | SN12C renal 102% and 103% | UO-31 renal 75.6% and 103% | TK-10 renal 111% and 104% | ACHN renal 96.4% and 103% | CAKI-1 renal 88% and 81.1% | A498 renal 111% and 98.4% | CCRF-CEM leukemia 90.8% | SR leukemia 122% and 50.7% | RPMI-8226 leukemia 104% | OVCAR-8 ovarian 102% | OVCAR-5 ovarian 97.6% and 83.7% | OVCAR-4 ovarian 109% and 92.2% | SK-OV-3 ovarian 104% and 107% | IGROV1 ovarian 95.6% | OVCAR-3 ovarian 117% and 105% | HS 578T breast 105% and 112% | NCI/ADR-RES ovarian 103% and 99.7%

Nc1ccc(N=Nc2ccc(S(=O)(=O)O)cc2)cc1S(=O)(=O)O
inactive: SK-MEL-2 melanoma 98.7% and 82.5% | EKVX NSCLC 96.3% and 109% | SN12C renal 105% and 96.1% | UO-31 renal 81.4% and 93.4% | TK-10 renal 115% and 97.6% | ACHN renal 99.8% and 100% | CAKI-1 renal 79.6% and 88.4% | A498 renal 102% and 111% | CCRF-CEM leukemia 83.6% and 46.6% | SR leukemia 108% and 157% | RPMI-8226 leukemia 86.7% and 40.2% | OVCAR-8 ovarian 96.5% and 79.6% | OVCAR-5 ovarian 101% and 107% | OVCAR-4 ovarian 118% and 87.9% | SK-OV-3 ovarian 105% and 106% | IGROV1 ovarian 79.3% and 76.1% | OVCAR-3 ovarian 108% and 210% | HS 578T breast 83.7% and 88.9% | NCI/ADR-RES ovarian 95.6% and 99.4%

CCOC(=O)c1c(C)oc(C)c(C(=O)OCC)c1=O
inactive: SK-MEL-2 melanoma 111% and 112% | EKVX NSCLC 128% and 104% | SN12C renal 113% and 97.9% | UO-31 renal 96.6% and 86.9% | TK-10 renal 98.1% and 106% | ACHN renal 102% and 105% | A498 renal 113% and 117% | CCRF-CEM leukemia 96% and 108% | MOLT-4 leukemia 150% and 80.2% | SR leukemia 118% and 85% | RPMI-8226 leukemia 85.9% and 94.5% | OVCAR-8 ovarian 104% and 102% | OVCAR-5 ovarian 114% | OVCAR-4 ovarian 105% and 94.6% | SK-OV-3 ovarian 97.8% and 95.3% | OVCAR-3 ovarian 105% and 127% | HS 578T breast 109% | NCI/ADR-RES ovarian 108%

COc1ccc2ccccc2c1/C=N/N1CCCCC1
inactive: SK-MEL-2 melanoma 102% | EKVX NSCLC 93.6% | SN12C renal 96.9% | UO-31 renal 88.9% | TK-10 renal 105% | ACHN renal 99% | A498 renal 89% | CCRF-CEM leukemia 96.7% | MOLT-4 leukemia 88.3% | SR leukemia 108% | RPMI-8226 leukemia 91.3% | OVCAR-8 ovarian 95.4% | OVCAR-5 ovarian 98.7% | OVCAR-4 ovarian 99.5% | SK-OV-3 ovarian 111% | IGROV1 ovarian 116% | OVCAR-3 ovarian 103% | HS 578T breast 98.5% | NCI/ADR-RES ovarian 90.9%

O=C1OC2(c3ccccc31)c1ccc(O)c(O)c1Oc1c2ccc(O)c1O
-17.7% (active) and 101% (inactive): SR leukemia
inactive: SK-MEL-2 melanoma 85.1% | EKVX NSCLC 105% and 128% | SN12C renal 98.8% and 103% | UO-31 renal 90.2% and 87.8% | TK-10 renal 105% and 101% | ACHN renal 101% and 113% | A498 renal 114% and 97.9% | CCRF-CEM leukemia 90.8% and 110% | MOLT-4 leukemia 95.4% and 121% | RPMI-8226 leukemia 113% and 109% | OVCAR-8 ovarian 107% | OVCAR-5 ovarian 92.1% and 115% | OVCAR-4 ovarian 89.7% and 108% | SK-OV-3 ovarian 106% and 98.8% | IGROV1 ovarian 117% and 124% | OVCAR-3 ovarian 98.7% and 107% | HS 578T breast 112% and 132% | NCI/ADR-RES ovarian 107% and 104%

O=C(O)C1C2C=CC(C2)C1C(=O)O (centres undefined)
inactive: SK-MEL-2 melanoma 150% and 57.5% and 111% | EKVX NSCLC 120% | SN12C renal 84.7% and 24% and 102% | UO-31 renal 87.9% and 96.5% and 94.4% | TK-10 renal 91.1% and 32.5% and 106% | ACHN renal 111% and 33.6% and 97.6% | A498 renal 96.8% and 64.8% and 99.2% | CCRF-CEM leukemia 95.4% and 25.3% and 99.6% | MOLT-4 leukemia 106% and 27.8% and 101% | SR leukemia 108% and 36.9% and 94.8% | RPMI-8226 leukemia 103% and 29.3% and 98.3% | OVCAR-8 ovarian 103% and 27.9% | OVCAR-5 ovarian 102% and 35.6% and 98.9% | OVCAR-4 ovarian 99.2% and 106% | SK-OV-3 ovarian 113% and 65.1% and 106% | IGROV1 ovarian 95.2% and 25.2% and 106% | OVCAR-3 ovarian 113% and 41.1% and 108% | HS 578T breast 102% and 105%
